Measured values from ChEMBL document CHEMBL4513146, “CO-ADD screening of Karazin Kharkiv National University (Ukraine) compounds”.
Potency and affinity values are given separately.

Columns and labels:
Staphylococcus aureus = conditions: Concentration 32 ug.mL-1;; ASSAY_TEST Inhibition of Bacterial Growth; detection method Absorption (OD600); MEDIA CAMHB; plate type 384well; NBS; CORNING #3640; time 18 hr
Escherichia coli = conditions: Concentration 32 ug.mL-1;; ASSAY_TEST Inhibition of Bacterial Growth; detection method Absorption (OD600); MEDIA CAMHB; plate type 384well; NBS; CORNING #3640; time 18 hr

| Compound | Inhibition (Staphylococcus aureus) | Inhibition (Escherichia coli) |
| --- | --- | --- |
| Cc1ccc(Cn2c(=O)c3ccccc3n3c(=O)n(CC#N)nc23)cc1 | 3.14% | -7.28% |
| CCOC(=O)c1ccc(NC(=O)Cn2nc3c4sc(N5CCCC5)nc4ncn3c2=O)cc1 | 6.07% | -11.73% |
| COc1cccc(N(Cc2ccc(F)cc2)S(=O)(=O)c2ccc3nncn3c2)c1 | -0.47% | -9.93% |
| COc1ccccc1N1CCN(C(=O)Cn2nc3ccc(-c4ccc(C)c(C)c4)nn3c2=O)CC1 | 13.88% | -0.61% |
| Cc1ccc(-c2cc3c4nnc(CCC(=O)N5CCN(c6ccccn6)CC5)n4ccn3n2)cc1C | -0.56% | -4.11% |
| CCOC(=O)N1CCN(C(=O)CCc2nnc3c4cc(-c5ccccc5)nn4ccn23)CC1 | 4.14% | -0.18% |
| COc1ccc(NC(=O)Cn2nc3c4cc(-c5ccc(C)c(C)c5)nn4ccn3c2=O)c(OC)c1 | -8.81% | -14.02% |
| COc1cc(-c2nnc3c(=O)n(Cc4ccc(Cl)cc4)ccn23)cc(OC)c1OC | 11.84% | -0.28% |
| CC(C)CCn1c(=O)c2sccc2n2c(=O)n(CC(=O)NC(C)C)nc12 | -2.24% | -10.46% |
| COc1cccc(Oc2nccn3c(=O)n(CC(=O)Nc4ccc5c(c4)OCO5)nc23)c1 | 9.63% | -4.07% |
| CCN(C(=O)Cn1nc2cc(C)nc(Nc3ccc(C)c(F)c3)n2c1=O)c1ccccc1 | 15.67% | -1.02% |
| COc1ccccc1Cn1c(=O)c2sccc2n2c(=O)n(Cc3ccc(Br)cc3)nc12 | 5.17% | 2.24% |
| CSc1cccc(NC(=O)Cn2nc3c(N4CCCC(C)C4)nccn3c2=O)c1 (configuration not stated) | -21.6% | -14.98% |
| COc1ccccc1N1CCN(C(=O)CSc2nnc3c(=O)n(-c4ccccc4)ccn23)CC1 | 3.83% | -6.8% |
| COc1ccc(-c2cc3c4nn(CC(=O)Nc5cc(C)cc(C)c5)c(=O)n4ccn3n2)cc1 | 1.97% | 7.1% |
| COc1ccc(NC(=O)c2ccc3nn(CC(=O)Nc4cccc(SC)c4)c(=O)n3c2)cc1 | -4.7% | -9.26% |
| O=C(CSc1nnc2c(=O)n(-c3ccccc3)ccn12)Nc1ccc2c(c1)OCCO2 | 8.84% | -1.03% |
| CCCCN(CC)c1ccc2nnc(CCc3nc(-c4ccc5c(c4)OCO5)no3)n2n1 | -15.7% | 1.35% |

| Compound | Inhibition (Staphylococcus aureus) | Inhibition (Escherichia coli) |
| --- | --- | --- |
| O=C(Cn1nc2ccc(SCc3ccc(Cl)cc3)nn2c1=O)Nc1ccc2c(c1)OCO2 | 9.4% | -2.43% |
| Cc1ccc(NC(=O)c2ccc3nnc(SCC(=O)Nc4ccc(F)cc4)n3c2)cc1 | 14.37% | 5.45% |
| CCc1ccc(Cn2c(=O)c3sccc3n3c(=O)n(Cc4c(F)cccc4Cl)nc23)cc1 | 3.47% | -8.75% |
| COc1cccc(Oc2nccn3c(=O)n(CC(=O)Nc4ccc5c(c4)OCCO5)nc23)c1 | 9.52% | -8.9% |
| COc1ccc(NC(=O)Cn2nc3ccc(-c4ccc(Cl)cc4)nn3c2=O)cc1OC | -0.18% | -4.63% |
| O=c1n(Cc2cccc(C(F)(F)F)c2)nc2c(S(=O)(=O)N3CCCCC3)cccn12 | 4.93% | -3.78% |
| COc1ccc(NC(=O)Cn2nc3ccc(SC4CCCCC4)nn3c2=O)c(OC)c1 | 7.02% | -7.62% |
| Cc1cc(C)cc(Oc2nccn3c(=O)n(CC(=O)Nc4cccc(Cl)c4)nc23)c1 | -12.18% | -3.44% |
| COc1cccc(-n2ccn3c(SCC(=O)c4ccc(Br)cc4)nnc3c2=O)c1 | 12.63% | 0.58% |
| CCc1ccc(N(Cc2ccc(OC)cc2)S(=O)(=O)c2cccn3c(C)nnc23)cc1 | 5.17% | -2.97% |
| COc1ccc(-c2cc3c4nnc(SCC(=O)Nc5ccccc5C(F)(F)F)n4ccn3n2)cc1 | -10.53% | 1.87% |
| CC(C)c1nnc2c(SCC(=O)Nc3ccc(C#N)cc3)nc3ccccc3n12 | 2.21% | 1.03% |
| Cc1ccc(C(=O)CSc2nnc3c(=O)n(-c4ccc(F)cc4)ccn23)c(C)c1 | 7.85% | -6% |
| COc1ccc(NC(=O)Cn2nc3nc(Nc4ccc(F)cc4)ccn3c2=O)cc1F | -2.83% | -10.06% |
| COc1ccc(-c2cc3c4nn(CC(=O)Nc5ccc(C)cc5C)c(=O)n4ccn3n2)cc1 | 1.83% | 2.27% |
| CCOc1ccc(-n2ccn3c(SCC(=O)Nc4ccc5c(c4)OCCO5)nnc3c2=O)cc1 | 4.27% | -9.56% |
| O=C(CCc1nnc2c3cc(-c4ccc(F)cc4)nn3ccn12)N1CCC(Cc2ccccc2)CC1 | 6.97% | -0.02% |
| Cc1ccc(-c2cc3c4nn(CC(=O)Nc5cccc(C)c5C)c(=O)n4ccn3n2)cc1C | 13.1% | -0.36% |
